ChEMBL document CHEMBL3433997, “St. Jude Leishmania screening dataset” (2016)

Key:
Assay type in all cases: functional
[1] = target: Solute carrier family 2, facilitated glucose transporter member 1 (Homo sapiens) (UniProt P11166); test: ST_JUDE_LEISH: Cytotoxicity at 2uM final concentration against transgenic Leishmania Mexicana promastigotes LmGLUT1 that are glucose transport deficient and complemented with the human glucose transporter GLUT1. Activity is measured by DNA content using SYBR green in vitro
[2] = target: Hexose transporter 1 (Plasmodium falciparum) (UniProt O97467); test: ST_JUDE_LEISH: Cytotoxicity at 2uM final concentration against transgenic Leishmania Mexicana promastigotes LmPfHT that are glucose transport deficient and complemented with the Plasmodium falciparum hexose transporter. Activity is measured by DNA content using SYBR green in vitro
[3] = target: Glucose transporter (Leishmania mexicana) (UniProt O61059); test: ST_JUDE_LEISH: Cytotoxicity at 2uM final concentration against transgenic Leishmania Mexicana promastigotes LmGT2 that are glucose transport deficient and complemented with the L. Mexicana glucose transporter 2. Activity is measured by DNA content using SYBR green in vitro

Chain of Solute carrier family 2, facilitated glucose transporter member 1 (Homo sapiens) (P11166 whole entry): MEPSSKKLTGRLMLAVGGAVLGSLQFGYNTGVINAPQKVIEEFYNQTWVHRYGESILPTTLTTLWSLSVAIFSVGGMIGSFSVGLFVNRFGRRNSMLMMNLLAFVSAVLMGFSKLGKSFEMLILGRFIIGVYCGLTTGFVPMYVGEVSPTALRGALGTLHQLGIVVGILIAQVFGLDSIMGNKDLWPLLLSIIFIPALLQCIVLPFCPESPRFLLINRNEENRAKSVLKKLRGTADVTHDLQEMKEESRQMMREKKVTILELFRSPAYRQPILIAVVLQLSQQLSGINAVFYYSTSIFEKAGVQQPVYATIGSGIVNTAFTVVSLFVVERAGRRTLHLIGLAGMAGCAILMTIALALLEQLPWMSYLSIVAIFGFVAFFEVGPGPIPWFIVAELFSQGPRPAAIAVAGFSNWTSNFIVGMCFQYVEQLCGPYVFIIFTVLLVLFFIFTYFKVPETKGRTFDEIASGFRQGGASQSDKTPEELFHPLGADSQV

O=C(Nc1ccc2c(c1)CCC2)c1cccc(N2CCN(c3ccncc3)CC2)c1
inhibition [1]: 1.86%
inhibition [2]: 4.51%
inhibition [3]: 1.58%

CC(C)(C)c1ccc(S(=O)(=O)Nc2cc(Cl)ccc2Cn2ccc(N3CCNCC3)nc2=O)cc1
inhibition [1]: -1.22%
inhibition [2]: -3.39%
inhibition [3]: -1.02%

CCCN(CCC)S(=O)(=O)c1ccc(C(=O)N2CCC(C(=O)OCC)CC2)cc1
inhibition [1]: 6.42%
inhibition [2]: 5.73%
inhibition [3]: 5.48%

COc1ccc(Nc2nccc(-c3ccc4c(-c5ccsc5)cnc(N)c4c3)n2)cc1
inhibition [1]: 1.99%
inhibition [2]: 7.26%
inhibition [3]: 6.65%

O=C(C=Cc1ccc(Cl)c(Cl)c1)NCCCCCN1CCC(CCCNS(=O)(=O)c2ccc(F)cc2)CC1
inhibition [1]: 1.12%
inhibition [2]: -1.5%
inhibition [3]: -0.43%

NC1=NC(c2ccccc2)(c2ccccc2)C(=O)N1Cc1ccccc1Br
inhibition [1]: 7.09%
inhibition [2]: 4.75%
inhibition [3]: 6.62%

CN(C)CCn1c(=N)n(CC(O)c2ccc(Cl)c(Cl)c2)c2ccccc21 (configuration not stated)
inhibition [1]: 6.31%
inhibition [2]: 4.53%
inhibition [3]: 5.49%

O=C(Cc1ccsc1)NCC(c1ccccc1Cl)c1c[nH]c2ccccc12 (configuration not stated)
inhibition [1]: 6.27%
inhibition [2]: 5.24%
inhibition [3]: 4.67%

O=C(/C=C/c1ccc(Cl)c(Cl)c1)NC1CCN(CCNC(=O)c2cccc(Cl)c2)CC1
inhibition [1]: 4.41%
inhibition [2]: 3.11%
inhibition [3]: 2.53%

COc1ccc2ccc(OC)c(CNCCCCCCNCc3c(OC)ccc4ccc(OC)cc34)c2c1
inhibition [1]: 5.41%
inhibition [2]: 9.06%
inhibition [3]: 4.72%

CC(Cc1ccc(OCC(=O)NCC2CCN(CCc3cccc(Cl)c3)CC2)cc1)NCCc1cccc(Cl)c1 (configuration not stated)
inhibition [1]: 3.07%
inhibition [2]: 4.09%
inhibition [3]: 1.92%

COc1ccc2c(NN=Cc3ccccc3Cl)ccnc2c1
inhibition [1]: 3.65%
inhibition [2]: 4.27%
inhibition [3]: 4.32%

COc1cccc(C=CC(=O)N(CCN)Cc2ccccc2)c1
inhibition [1]: 6.9%
inhibition [2]: 8.75%
inhibition [3]: 7.33%

CN1CCC(C(=O)N(Cc2ccc(-c3ccc(CNCCc4ccc(S(C)(=O)=O)cc4)cn3)cc2)C2CCN(Cc3ccccc3)CC2)CC1
inhibition [1]: 3.07%
inhibition [2]: 2.62%
inhibition [3]: 5.75%

O=C(NCc1cccc(Cl)c1)c1ccc(CNC2CCN(Cc3ccccc3)CC2)cc1
inhibition [1]: -1.21%
inhibition [2]: -0.25%
inhibition [3]: 2.18%

C=CCN1Cc2c(O)cccc2C(c2ccc(O)c(O)c2)C1 (configuration not stated)
inhibition [1]: 6.49%
inhibition [2]: 5.18%
inhibition [3]: 4.91%

O=C(/C=C/c1ccc(Cl)c(Cl)c1)NCCCCCN1CCCN(C(=O)Nc2cc(Cl)nc(Cl)c2)CC1
inhibition [1]: 5.11%
inhibition [2]: 6.64%
inhibition [3]: 5.94%

Cc1cc(OCCCN2CCCCC2)ccc1NC(=O)COc1ccc(Cl)cc1C(=O)c1cc(C#N)cc(C(F)(F)F)c1
inhibition [1]: 4.63%
inhibition [2]: 3.53%
inhibition [3]: 0.43%

N=c1[nH]c2cccc3ccc4cccc1c4c32
inhibition [1]: 9.96%
inhibition [2]: 9.29%
inhibition [3]: 7.95%

Cc1ncccc1C(=O)Nc1cccc(-c2cccc(-c3nc4cccc(C)c4[nH]3)c2)c1
inhibition [1]: 0.36%
inhibition [2]: 1.44%
inhibition [3]: 1.05%

CC[C@H](C)CNC(=O)c1cncc(-c2cccc(CN3CCC(N4CCCC4)CC3)c2)c1
inhibition [1]: -3.12%
inhibition [2]: 2.1%
inhibition [3]: -0.34%

CCNc1cc(C(=O)N[C@@H](Cc2ccccc2)[C@H](O)CNC(C)(C)Cc2cccc(OC)c2)cc(N2CCCC2=O)c1
inhibition [1]: -2.08%
inhibition [2]: -1.02%
inhibition [3]: -0.38%

CC(C)OC(=O)c1ccccc1S(N)(=O)=O
inhibition [1]: 15.3%
inhibition [2]: 12.7%
inhibition [3]: 7.97%

O=C(c1cc2c(s1)-c1cccc(Cl)c1SC2)N1CCN(c2ccncc2)CC1
inhibition [1]: 4.7%
inhibition [2]: 3.88%
inhibition [3]: 4.35%

N#Cc1ccc(-c2ccc(C(=O)NCCCCN3CCC(c4ccncc4)CC3)cc2)cc1
inhibition [1]: 1.06%
inhibition [2]: 1.16%
inhibition [3]: 2.75%

CCCc1cc(Cc2cnc(N)nc2N)cc(CCC)c1OCCCCC(=O)OC
inhibition [1]: 3.01%
inhibition [2]: 0.4%
inhibition [3]: 0.33%

CC(C)Sc1nncc(-c2cnnc(SC(C)C)n2)n1
inhibition [1]: -0.53%
inhibition [2]: -0.11%
inhibition [3]: 0.07%

Nc1cccc(CNCc2ccc(-c3cccc(-c4nc5ccccc5[nH]4)c3)cc2)c1
inhibition [1]: 1.2%
inhibition [2]: 0.24%
inhibition [3]: -0.54%

OC1(c2ccc(Br)cc2)CCN(C2CCN(Cc3ccccc3)CC2)CC1
inhibition [1]: 5.8%
inhibition [2]: 6.01%
inhibition [3]: 3.71%

O=C(/C=C/c1ccc(Cl)c(Cl)c1)NCCCCCN1CCC(NC(=O)Nc2ccc3c(c2)OCO3)CC1
inhibition [1]: 0.33%
inhibition [2]: 2.53%
inhibition [3]: 4.27%

COc1cccc(OC)c1CN1CCC(N(C)CCCCCCCCN2CCC(OC(=O)Nc3ccccc3-c3ccccc3)CC2)CC1
inhibition [1]: 105%
inhibition [2]: 108%
inhibition [3]: 74.3%

O=C(c1ccc([N+](=O)[O-])o1)N1CCN(c2nc3c(F)cc(F)cc3s2)CC1
inhibition [1]: 21%
inhibition [2]: 6.03%
inhibition [3]: 7.31%

O=C(Nc1ccc(Cl)c(Cl)c1)C1CCC(=O)N1[C@@H](Cc1ccccc1)C(=O)NCCc1ccc(Cl)cc1 (some centres not stated)
inhibition [1]: 0.51%
inhibition [2]: 0.41%
inhibition [3]: 1.43%

Cc1cccc2nc(-c3cccc(-c4cccc(NC(=O)Nc5ccc(F)c(F)c5F)c4)c3)[nH]c12
inhibition [1]: 1.75%
inhibition [2]: 2.51%
inhibition [3]: 2.44%

O=C(Nc1ccc(OC2CCN(Cc3ccccc3)CC2)c(Cl)c1)c1cccs1
inhibition [1]: 2.31%
inhibition [2]: 4.54%
inhibition [3]: 4.68%

COc1ccc2[nH]c(/C=C/c3cccc4ccc(C)nc34)nc2c1
inhibition [1]: 2.88%
inhibition [2]: 2.44%
inhibition [3]: 0.69%

CN(c1ccc(F)cc1)S(=O)(=O)c1ccc(Cl)c(C(=O)Nc2cccc(C#N)c2)c1
inhibition [1]: 4.24%
inhibition [2]: 3.52%
inhibition [3]: 3.65%

CC1(C)N=C(N)N=C(N)N1c1cccc(Cl)c1
inhibition [1]: 0.67%
inhibition [2]: -0.19%
inhibition [3]: 2.95%

COc1ccc(C2CC(c3cccs3)=NN2C(=O)c2ccccc2)cc1OC (configuration not stated)
inhibition [1]: 6.92%
inhibition [2]: 1.98%
inhibition [3]: 5.57%

O=C(Nc1ccc(C(F)(F)F)cc1)NC1CCN(c2ccnc3ccccc23)CC1
inhibition [1]: 4.74%
inhibition [2]: 3.35%
inhibition [3]: -3.98%

COc1cccc(C(=O)Nc2nonc2-c2ccc(OC)c(OC)c2)c1
inhibition [1]: 2.16%
inhibition [2]: 2.49%
inhibition [3]: 1.34%

Cn1cnc(CCNC(=O)c2ccc(-c3cccc(-c4nc5ccccc5[nH]4)c3)cc2)c1
inhibition [1]: 0.8%
inhibition [2]: 0.81%
inhibition [3]: -1.62%

Cc1cccc2nc(-c3ccc(-c4ccc(CNCCCN5CCCC5=O)cc4)s3)[nH]c12
inhibition [1]: 2.02%
inhibition [2]: 3.54%
inhibition [3]: 3.25%

CN(C)CCOc1ccc(-c2cc(-c3ccc(Cl)c(O)c3)c(-c3ccncc3)[nH]2)cc1
inhibition [1]: -0.18%
inhibition [2]: -0.32%
inhibition [3]: 0.48%

N[C@@H](COc1cccc2c(-c3ccncc3)c(-c3cccc(NC(=O)Nc4ccccc4)c3)nn12)c1ccccc1
inhibition [1]: -2.24%
inhibition [2]: -1.71%
inhibition [3]: -2.62%

COc1ccc(O)c(-c2sc(N=C(N)N)nc2-c2ccccc2)c1
inhibition [1]: 1.77%
inhibition [2]: 2.67%
inhibition [3]: 3.42%

CCC(CC)CN1C(=O)C(c2ccccc2)(c2ccccc2)N=C1N
inhibition [1]: 6.55%
inhibition [2]: 5.61%
inhibition [3]: 6.88%

Cc1cccc2nc(-c3ccc(-c4cccc(NC(=O)c5cnn6cccnc56)c4)cc3)[nH]c12
inhibition [1]: 15.4%
inhibition [2]: 11.7%
inhibition [3]: 8.93%

COc1ccc(C(=O)CCc2ccc(O)cc2)cc1
inhibition [1]: 1.26%
inhibition [2]: 1.48%
inhibition [3]: 2.43%

Cc1cccc2nc(-c3ccc(-c4cccc(CN5CCC(C(N)=O)CC5)c4)cc3)[nH]c12
inhibition [1]: 0.21%
inhibition [2]: -0.52%
inhibition [3]: -1.72%

Cc1cc(F)ccc1Nc1nc(N(C)c2ccccc2)c2cccc(O)c2n1
inhibition [1]: 12.3%
inhibition [2]: 9.06%
inhibition [3]: 1.82%

CN1CCCC(CN2CCN(Cc3ccc(-c4ccc(-c5nc6ccccc6[nH]5)s4)cc3)CC2)C1 (configuration not stated)
inhibition [1]: 22.9%
inhibition [2]: 34.8%
inhibition [3]: 9.58%

Cc1cccc2nc(-c3cccc(-c4cccc(NC(=O)CNc5ccc(C(N)=O)cc5)c4)c3)[nH]c12
inhibition [1]: 4.73%
inhibition [2]: 4.35%
inhibition [3]: 3.03%

Oc1ccc(Cc2ccccc2)cc1CNC1CCCCC1
inhibition [1]: 1.43%
inhibition [2]: 1.57%
inhibition [3]: 1.87%

COc1ccccc1CCNC(=O)c1cc(Br)cc(N2CCN(c3ccncc3)CC2)c1
inhibition [1]: 1.16%
inhibition [2]: 2.75%
inhibition [3]: 0.04%

COc1ccc(Br)cc1/C=C/C(=O)Nc1ccc(C2CCN(C)CC2)cc1
inhibition [1]: 3.58%
inhibition [2]: 3.16%
inhibition [3]: 4.19%

O=C(Nc1nccs1)c1cc(-c2cccnc2)nc2ccc(Br)cc12
inhibition [1]: 7.77%
inhibition [2]: -0.8%
inhibition [3]: -0.59%

O=C(NCc1cccs1)[C@H](Cc1ccccc1)Nc1ccnc(NCCc2ccc(F)cc2)n1
inhibition [1]: 11.2%
inhibition [2]: 9.62%
inhibition [3]: 9.52%

CN1CCC(C(=O)Nc2ccc(-c3cccc(-c4nc5cc(C(F)(F)F)ccc5[nH]4)c3)cc2)CC1
inhibition [1]: 0.78%
inhibition [2]: 2.62%
inhibition [3]: 2.31%

Cc1cccc(-c2nc(Nc3ccncc3)c3cc(N(C)C)ccc3n2)n1
inhibition [1]: 0.37%
inhibition [2]: -1.05%
inhibition [3]: -3.66%

O=C(Nc1cc(C(F)(F)F)cc(C(F)(F)F)c1)Nc1ccc(Cl)c(Cl)c1
inhibition [1]: 0.47%
inhibition [2]: 1.04%
inhibition [3]: 1.22%

Fc1ccc2c(NN=CC=Cc3ccccc3)ccnc2c1
inhibition [1]: 12.7%
inhibition [2]: 9.84%
inhibition [3]: 11.3%

COc1cc(C(=O)N2CCOC(CCN3CCC[C@H]3C(=O)Nc3ccccc3)(c3ccc(Cl)c(Cl)c3)C2)cc(OC)c1OC (some centres not stated)
inhibition [1]: 6.58%
inhibition [2]: 5.14%
inhibition [3]: 2.89%

N=C(N)NCCN(Cc1ccccc1)c1ccc(Cl)cc1
inhibition [1]: 1.36%
inhibition [2]: -0.96%
inhibition [3]: 1.25%

CCCCCCN1CCCN(Cc2ccc(C(=O)Nc3cccc(CC)c3)cc2)CC1
inhibition [1]: 4.76%
inhibition [2]: 3.36%
inhibition [3]: 8.83%

COc1ccc2ncc(Cl)c(CCN3CCC(NCc4ccc5c(n4)NC(=O)CO5)CC3)c2c1
inhibition [1]: 7.95%
inhibition [2]: 5.92%
inhibition [3]: 6.59%

Cc1cccc(Cl)c1S(=O)(=O)N1CCCCC(c2ccc(C(F)(F)F)cc2)=N1
inhibition [1]: 4.54%
inhibition [2]: 4.52%
inhibition [3]: 3.77%

CNC(=O)/C=C/c1cc(NC(=O)Nc2cc(C)nc3c(F)cccc23)ccc1OC
inhibition [1]: 3.93%
inhibition [2]: 2.38%
inhibition [3]: 3.44%

Cc1cc(C)c2nc(N3CCC(C(=O)NCCCN4CCC(N5CCCCC5)CC4)CC3)sc2c1
inhibition [1]: 1.45%
inhibition [2]: 2.91%
inhibition [3]: 0.65%

c1ccc(CNc2nc(NCCc3c[nH]cn3)nc(NCc3cccc4ccccc34)n2)cc1
inhibition [1]: -1.52%
inhibition [2]: 0.21%
inhibition [3]: -0.28%

CCOc1cc(C)ccc1C1CCN(CCCCNC(=O)c2nc(-c3ccc(C(F)(F)F)cc3)[nH]c2C)CC1
inhibition [1]: 1.65%
inhibition [2]: 0.72%
inhibition [3]: -0.05%

Cc1csc2nc(-c3ccccn3)nc(Nc3ccc4ncsc4c3)c12
inhibition [1]: 0.73%
inhibition [2]: 2.13%
inhibition [3]: 0.95%

CCCCCCN1CCC(NCc2ccc(Cl)cc2)CC1
inhibition [1]: 7.59%
inhibition [2]: 7.61%
inhibition [3]: 4.28%

CC(C)Cn1cc(C2CCN(CCN3CCC(CNC(=O)c4ccc(NC(=O)c5cc(Cl)cc(Cl)c5)cc4)CC3)CC2)c2ccccc21
inhibition [1]: 1.27%
inhibition [2]: 4.22%
inhibition [3]: 1.97%
